About 180 (0.25%) of roughly 71,000 compounds were called active. Many of the other results were omitted from the sample, so actives are more common in it than they were. Unmarked numbers belong to inactive results. The call rests on the fitted dose curve; in most records, active means well fitted curve in the direction sought with a large enough effect; inconclusive means small, poorly fitted or top-dose-only effect; inactive means flat fitted curve, though single readings scatter.
Tested on: DNA polymerase III holoenzyme (E. coli)
Experiment: qHTS Assay for Inhibitors of DNA Polymerase III Holoenzyme System
Conditions: reconstituted DNA polymerase III holoenzyme replication, biochemical; series mostly up to 57.1 µM; activity change, negative = inhibition: at the top concentration
Description: NIH Molecular Libraries Screening Centers Network [MLSCN]
NIH Chemical Genomics Center [NCGC]
Assay Provider: Charles McHenry, University of Colorado
E. coli DNA polymerase III holoenzyme complex was assayed for DNA production by fluorescent detection of the double-stranded DNA product with PicoGreen dye. The holoenzyme complex was reconstituted from the following purified protein components: DNA Polymerase III, beta subunit processivity factor, SSB single-stranded DNA binding protein, and Primase. Single-stranded, circular M13Gori was used as a substrate with dNTPs and NTPs also supplied to the substrate reagent. Compounds from the NCGC collection were incubated with the holoenzyme mixture for 15 min at room temperature to allow binding to occur, and then the reaction was started by the addition of substrate. After 30 min incubation at room temperature, PicoGreen solution containing EDTA was added to stop the reaction and to visualize the double-stranded DNA produced. Reaction progress was measured in a ViewLux CCD imager in fluorescence intensity mode by using 480 nm excitation and 540 nm emission filter set.
NCGC Assay Protocol Summary:
Buffer. 50 mM Hepes-KOH, pH 7.5, 5 % Glycerol, 0.02% NP40, 30 mM potassium;
glutamate, 1.5 mM Magnesium Acetate, 16 uM TCEP.
Buffer in columns 3 and 4 as negative control (no enzyme).
Substrate solution: 5 uM each dATP, dGTP, dCTP and TTP, 50 uM each GTP, CTP, UTP and 200 uM ATP, 1.4 nM M13gori (final concentrations).
Enzyme: 154 nM SSB, 2 nM Primase, 1 nM Beta, 0.35 nM Pol III (final concentrations).
PicoGreen/EDTA: 10 mM Tris-HCl, 10 mM EDTA, 5 uM PicoGreen (final concentrations).
Control titration: ChemBridge 5805060 (from 10 mM, then 1:2, in duplicate) was pin-transferred to upper half of column 2.
Three uL of holoenzyme mixture were dispensed to 1536-well Greiner black solid bottom plates. Compounds and controls (23 nL) were transferred via Kalypsys PinTool. The plates were incubated for 15 min at room temperature, and then 1 uL of substrate solution was added to start the reaction. After room temperature incubation for 35 minutes, 1 uL of PicoGreen solution was added to each well and the plates were read 480 nm excitation and 540 nm emission using ViewLux (Perkin-Elmer) High-throughput CCD imager and fluorescence protocol settings.
Keywords: NIH Roadmap, MLSCN, MLI, MLSMR, qHTS, NCGC, DNA Polymerase III, DNAPol3, DNAPoly3, DNA replication targets
On the % scale 0 is the no-effect control and ±100 the full control effect.

Compared with CC(C)c1cc(CN(C)C)c(O)c(C(C)(C)C)c1, CCOC(=O)N1CCN(C(=O)COc2ccc(Br)cc2)CC1 is higher in activity change, negative = inhibition: -6.4% [at 11.4 µM] for the first, 0.2% [at 11.4 µM] for the second.

Compound c1ccc(CSCCc2ccncc2)cc1 has an activity change, negative = inhibition of -2.4% [at 11.4 µM].

First: COc1cccc(Cn2c(=O)c(-c3cc(F)cc(F)c3)nc3cnc(OC)nc32)c1
Second: COc1ccc(-n2c(=O)c(-c3cn(C)c4ccccc34)nc3cnc(OC)nc32)cc1
The “activity change, negative = inhibition” value of the first is lower: -8.3% for the first, -4% for the second.

First: O=c1cc(-c2ccccc2)[nH]c2nc(Cl)ccc12
Second: COc1ccc(OC)c(NC(=O)CSc2nc(N)c(-c3ccccc3)c(=O)[nH]2)c1
The “activity change, negative = inhibition” value of the first is lower: -6.8% for the first, -5.9% for the second.

Going from COC(=O)[C@@]1(Cc2ccc(F)cc2)[C@H]2c3cc(C(=O)N4CCCC4)n(C[C@H](O)CO)c3C[C@H]2CN1C(=O)c1ccccc1 to COC(=O)[C@@]1(Cc2ccc(F)cc2)[C@H]2c3cc(C(=O)N4CCCC4)n(Cc4ccc(OC(F)(F)F)cc4)c3C[C@H]2CN1C(=O)c1ccccc1, the “activity change, negative = inhibition” value falls from 0.9% to -9.3%.

Compared with O=C(O)CC(C(=O)O)C(CC(=O)O)C(=O)O (stereo unspecified), COC(=O)[C@H](C)[C@H]1C[C@]1(C)[C@H](NC(=O)OCc1ccccc1)c1ccccc1 is higher in “activity change, negative = inhibition” value: -4% for the first, -3.5% for the second.

Going from O=C(CSc1nnc(-c2ccncc2)n1C1CCCCC1)Nc1ccccc1 to c1ccc2c(Nc3ccncc3)nc(-c3ccoc3)nc2c1, the “activity change, negative = inhibition” value falls from -3% to -6.1%.

First: CCN(CC)S(=O)(=O)c1ccc(NC(=O)CN(c2cccc(F)c2)S(C)(=O)=O)cc1
Second: CC(C)Cc1ccc(S(=O)(=O)N2CCN(C(=O)c3ccco3)CC2)cc1
The “activity change, negative = inhibition” value of the first is lower: -3.6% for the first, 0.3% for the second.

First: O=C(Nc1c(-c2ccccc2)nc2c(Br)cc(Br)cn12)c1ccco1
Second: O=C(NCc1cccnc1)c1cn(-c2ccccc2)nc1-c1cccs1
The “activity change, negative = inhibition” value of the first is lower: -2% for the first, -0.6% for the second.

Compared with COC(=O)[C@@]1(Cc2ccc(F)cc2)[C@@H]2[C@@H](CC(=O)[C@H]2CC(=O)C(=O)N2CCCC2)CN1C(=O)c1ccccc1, COC(=O)C1(C)C=CCN1C(=O)c1ccccc1 (stereo unspecified) is higher in “activity change, negative = inhibition” value: -11.1% for the first, -2.1% for the second.

Going from O=c1[nH]c(=O)c2nc3ccccc3nc2[nH]1 to O=C(NCc1ccccn1)c1cc2ccccc2oc1=O, the “activity change, negative = inhibition” value rises from -12.6% to -6.4%.

Going from Cc1cccn2c(=O)c3cc(C(=O)NCc4ccccn4)n(C)c3nc12 to CC1Cc2nc(SCC(=O)Nc3ccccc3F)n(C)c(=O)c2S1 (stereo unspecified), the “activity change, negative = inhibition” value falls from -3.4% to -4.2%.

Going from COc1ccc(NC(=O)N2CC3(CCN(C(=O)c4cccn4C)CC3)C2)cc1 to O=C(Nc1cccc(F)c1)N1CC2(CCN(C(=O)c3cnccn3)CC2)C1, the “activity change, negative = inhibition” value falls from 8.4% to -9%.

Going from Cc1cc(C)cc(N(CC(=O)NCC2CCCO2)S(=O)(=O)c2c(C)noc2C)c1 (stereo unspecified) to COc1ccc(-c2nnc(SCC(=O)NC3CCCCC3)o2)cc1OC, the “activity change, negative = inhibition” value falls from 1.2% to -1.4%.

First: COc1ccc2nc(N3CCCC(O)C3)c(C#N)cc2c1 (stereo unspecified)
Second: CC1CCN(c2oc(-c3ccccc3F)nc2C#N)CC1
The “activity change, negative = inhibition” value of the first is lower: -8.3% for the first, -5.5% for the second.

Going from CC(=O)Oc1ccccc1C(=O)Nc1ncc([N+](=O)[O-])s1 to CCOc1ccccc1C1C(C(=O)OC)=CN(C)C=C1C(=O)OC, the “activity change, negative = inhibition” value falls from -1.5% to -3.1%.

Compared with N#Cc1c(NC(=O)CSc2nc3ccccc3c(=O)n2Cc2ccco2)sc2c1CCCC2, CCOC(=O)c1sc(N(Cc2ccccc2)C(=O)CN2C(=O)CN(C)C2=O)nc1C is higher in “activity change, negative = inhibition” value: -1.2% for the first, 5.4% for the second.

Going from CC(=O)Oc1cccc(N2C(=O)C3CC=C(Cl)CC3C2=O)c1 (stereo unspecified) to COC(=O)C1=C(C)N(C)C(C)=C(C(=O)OC)C1c1cccc(Br)c1, the “activity change, negative = inhibition” value rises from -1.3% to 2.8%.

First: COc1ccc(CNc2ncnc3ccc(-c4cccnc4)cc23)c(OC)c1
Second: Cc1ccc(N2C(=O)c3oc4ccccc4c(=O)c3C2c2cccnc2)nc1 (stereo unspecified)
The “activity change, negative = inhibition” value of the first is higher: 17.7% for the first, -4.1% for the second.

First: CCOC(=O)CC1C(=O)NCCN1C(=O)COc1ccc(Br)cc1C (stereo unspecified)
Second: CCCCCCN(C(=O)CCCCCN1C(=O)NC(c2ccc(C(F)(F)F)cc2)C(C(=O)OCc2ccccc2)=C1C)C(C(=O)NCCCC)c1ccc(OCC(=O)OC)c(C(=O)OC)c1 (stereo unspecified)
The “activity change, negative = inhibition” value of the first is lower: -2.6% for the first, -2.4% for the second.

Going from N#C/C(=C\c1ccc(O)c(O)c1)C(N)=O to C[C@@H]1O[C@@H](O[C@@H]2[C@@H](O)[C@H](OCCc3ccc(O)c(O)c3)O[C@H](CO[C@@H]3O[C@H](CO)[C@@H](O)[C@H](O)[C@H]3O)[C@H]2OC(=O)/C=C/c2ccc(O)c(O)c2)[C@H](O)[C@H](O)[C@H]1O, the “activity change, negative = inhibition” value rises from -1.7% to 4.8%.

Going from O=C(Nc1c2c(nn1-c1ccc(F)cc1)CS(=O)C2)C12CC3CC(CC(C3)C1)C2 (stereo unspecified) to COc1cccc(-c2cc3nc4c(c(N5CCC6(CC5)OCCO6)n3n2)CCCC4)c1, the “activity change, negative = inhibition” value falls from -4% to -4.6%.

First: COc1ccccc1N1CCN(Cc2ccc(OC)c3ccccc23)CC1
Second: O=S(=O)(Nc1nccs1)c1ccc2c(c1)OCCO2
The “activity change, negative = inhibition” value of the first is lower: -5.3% for the first, 7.6% for the second.

For C/C=C1\C(=O)C[C@@H]2[C@@H]3CCC4=CC(=O)CC[C@@]4(C)[C@H]3CC[C@@]12C, the “activity change, negative = inhibition” value was -6.3%.

Compared with CC(=O)O[C@]1(C(C)=O)CC[C@@H]2[C@@H]3C=C(C)C4=CC(=O)CC[C@@]4(C)[C@H]3CC[C@]21C, COc1ccc(C[C@H](N)C(=O)N[C@@H]2[C@H](O)[C@H](n3cnc4c(N(C)C)ncnc43)O[C@@H]2CO)cc1 is lower in “activity change, negative = inhibition” value: 1% [at 25.6 µM] for the first, -1.2% [at 25.6 µM] for the second.

O=C(NCc1ccccn1)c1ccc2nc(-c3ccco3)c(-c3ccco3)nc2c1 was tested, and the Potency was 3.98 µM (active).

In the case of OCCN1CCN(CC/C=C2\c3ccccc3Sc3ccc(C(F)(F)F)cc32)CC1, the activity change, negative = inhibition was “inactive”.
For O=C(O)C1=CCCN(CCON=C(c2ccccc2)c2ccccc2)C1, the activity change, negative = inhibition was “inactive”.

Source: PubChem BioAssay AID603 (National Center for Advancing Translational Sciences (NCATS), 2007)
